“And” between values parts separate entries of the source, which are not always exact repeats. Equal values may be shown once. Results filed as inconclusive are left out. The source made the active and inactive calls. Unless noted, calls come from the whole dose curve; as a rule, active = well fitted curve in the direction sought with a large enough effect; inconclusive = small, poorly fitted or top-dose-only effect, or another doubt; inactive = no such curve, though single readings can be large; an effect the other way counts as inactive or inconclusive.

The test system of assay [1] is Zika virus NS2B-NS3 protease. The assay is described as follows: Primary screen GU AMC qHTS for Zika virus inhibitors (AID 1347154).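 Note: 0% = no-inhibitor control and -100% = no-enzyme control; nearly all actives have a fitted effect of over 70% in size.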 The gist of the method: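 Fluorogenic AMC-substrate cleavage by noncovalent NS2B-NS3 protease complex (25 nM, pH 8.0 Tris buffer with Tween 20) followed for 15 minutes at room temperature (~20% conversion). Percent inhibition from ex340/em450 signal change, fitted by 4-parameter Hill equation.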
A general note: Quantitative high-throughput screening tests each substance at several concentrations.

Assay [2] can be described thus: Counterscreen qHTS for small molecule stabilizers of the endoplasmic reticulum resident proteome: GLuc-NoTag assay (AID 1508627).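 For activity change, negative = inhibition: 0% = thapsigargin alone and -100% = DMSO vehicle control.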 Note: potency is the fitted concentration of half-maximal effect. The method, boiled down:
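Counterscreen line: SH-SY5Y-GLuc-NoTag cells, treated with compound 19 hr before a 4 hr, 100 nM thapsigargin calcium depletion. Secreted Gaussia luciferase in the medium was measured by luminescence after coelenterazine was added (0.07x final), with cells unlysed.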
A general note: Counterscreens check selectivity or assay interference.

Assay [3] concerns the target Cytochrome P450 1A2 (Homo sapiens) (UniProt P05177). Briefly: p450-cyp1a2 (AID 410; calls by dose curve; note: potency is the fitted concentration of half-maximal effect;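 for activity change, negative = inhibition: -100% = full effect of reference inhibitor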). The method, boiled down: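 Luminescent demethylation readout: Luciferin-ME (100uM, equal to Km) turned over by 20nM CYP1A2 for 60 min at room temperature after NADPH regeneration addition, following 10 min compound preincubation. Normalization used 57 uM furafylline as full inhibition.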

In assay [4] the target is Glucocorticoid receptor (Homo sapiens) (UniProt P04150). The assay is described as follows: GR-GFP Redistribution (AID 450;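 active = compounds whose dose series gives a full or clear partial fitted curve of increased nuclear translocation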; note: potency is the fitted concentration of half-maximal effect). To be noted: U2OS GR-GFP nuclear translocation, laser cytometry, 2 h.
For assay [5] the target is unchanged. Briefly: GR-EFC Redistribution (AID 451; calls by dose curve; note: potency is the fitted concentration of half-maximal effect). To be noted: CHO-K1 GR-EFC translocation, beta-gal luminescence, 2 h. The method, boiled down:
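Translocation of GR-ED fusion to nuclear EA restores b-gal, read by luminescence after 1 h room-temperature detection. Engineered CHO-K1 biosensor cells, 1,000/well, exposed 2 h at 37 C to titrations up to 46 uM final.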

The target of assay [6] is Mitogen-activated protein kinase 10 (Mus musculus) (UniProt Q61831). The assay is described as follows: JNK3 AlphaScreen Assay (AID 530; active = well fitted curve in either direction with a large enough effect, not every such curve was filed as active;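 note: kinase came from lysate of stimulated human HepG2 cells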; note: potency is the fitted concentration of half-maximal effect;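 for activity change, negative = inhibition: signal reports phosphorylation of biotinylated GST-cJun 1-79 at Ser73 with 10 µM ATP; % is set by controls: 0 for no effect and ±100 for the full control effect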). The gist of the method: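 qHTS titrations with 15 min compound pre-incubation before adding ATP (10 uM final). Read-out: AlphaScreen of Ser73-phosphorylated biotin-GST-cJun using HepG2 lysate JNK3 activated by IL-1β and TNFα.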
(In general: Alpha assays give light when donor and acceptor beads are brought close together.)

Assay [7] has as its target Cytochrome P450 2C9 (Homo sapiens) (UniProt P11712). The assay is described as follows: qHTS Assay for Inhibitors and Substrates of Cytochrome P450 2C9 (AID 883). Note: potency is the fitted concentration of half-maximal effect; nearly all actives have a fitted effect of over 60% in size. The method, boiled down:
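Luminescent read-out of deoxyluciferin hydroxylation, normalized to 57uM sulphaphenazole (AC100). Reaction: 10nM enzyme, 100uM Luciferin-H (equal to KM), 25mM KPO4, 10 min compound preincubation, then 60 min with NADPH regeneration, both at 37C.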

The target in assay [8] is Cytochrome P450 3A4 (Homo sapiens) (UniProt P08684). Briefly: qHTS Assay for Inhibitors and Substrates of Cytochrome P450 3A4 (AID 884). Note: potency is the fitted concentration of half-maximal effect; nearly all actives have a fitted effect of over 50% in size. The gist of the method: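 Luminescent readout of luciferin produced by CYP3A4 (20 nM) dealkylation of Luciferin-PPXE, 25 uM (its KM). NADPH-driven reaction ran 60 min at RT after 10 min compound preincubation; data scaled to 57 uM ketoconazole as 100% inhibition.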

Assay [9] shares this target. Briefly: qHTS Assay for Activators of Cytochrome P450 3A4 (AID 885). Note: nearly all actives have a fitted effect of over 65% in size. The gist of the method: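 Activators are scored by enhanced luminescence from CYP3A4 conversion of luciferin-PPXE (25uM, equal to KM) to luciferin, after 60 min at RT with an NADPH-regenerating system.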
In assay [10] the target is Cytochrome P450 2C19 (Homo sapiens) (UniProt P33261). The assay is described as follows: qHTS Assay for Inhibitors and Substrates of Cytochrome P450 2C19 (AID 899). Note: potency is the fitted concentration of half-maximal effect; nearly all actives have a fitted effect of over 60% in size. The gist of the method:
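Luminescence readout of luciferin formed from 10uM Luciferin-H EGE (KM level) by 5 nM CYP2C19 in 50mM KPO4. 60 min NADPH-driven reaction at 37C after 10 min compound preincubation; data scaled to 57uM ketoconazole inhibition.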

A short description of assay [11]: qHTS Assay for Lipid Storage Modulators (AID 1519; calls by dose curve; for activity change, negative = inhibition: % is set by controls: 0 for no effect and ±100 for the full control effect). The settings on record: Drosophila S3 cells, BODIPY lipid droplet/cell ratio, laser cytometry, cells loaded with oleic acid. The gist of the method: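 Cells seeded at 5,000 per well were treated with compounds over a concentration series and loaded with oleic acid (400 uM, as added). Lipid droplet fluorescence (488 nm excitation, 500-530 nm channel) was read by laser-scanning cytometry and normalized to 20 uM Triacsin C.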

In assay [12] the target is Ubiquitin carboxyl-terminal hydrolase 1 (Homo sapiens) (UniProt O94782). Briefly: Inhibitors of USP1/UAF1: Pilot qHTS (AID 504865).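 Note: rhodamine fluorescence freed from ubiquitin-rhodamine substrate followed over time; top concentration of the series differs between compounds; % is set by controls: 0 for no effect and ±100 for the full control effect; nearly all actives have a fitted effect of over 35% in size.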 The method, boiled down:
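Kinetic fluorescence assay: 1nM USP1/UAF1, 15 min compound preincubation, then 150nM Ub-Rho; 480/540 nm.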

Assay [13] has as its target DNA dC->dU-editing enzyme APOBEC-3G (Homo sapiens) (UniProt Q9HC16). Briefly: qHTS for inhibitors of Vif-A3G interactions: Validation (AID 588379). For activity change, negative = inhibition: 0% is about no effect. Note: potency is the fitted concentration of half-maximal effect. The gist of the method:
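Yellow fluorescence (Ex 488, Em 500-530) of Vif-coexpressing HeLa A3G-eYFP cells, scanned by Acumen cytometer, reports blocked A3G degradation. Cells plated at 700/well overnight at 37 deg C before compound addition, then a further overnight compound incubation at 37 deg C.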

Assay [14] in a line: Confirmatory qHTS for small molecule stabilizers of the endoplasmic reticulum resident proteome: Secreted ER Calcium Modulated Protein (SERCaMP) assay (AID 1508628). Note: potency is the fitted concentration of half-maximal effect; nearly all actives have a fitted effect of over 40% in size. The method, boiled down: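 Reporter secretion upon ER calcium depletion (100 nM thapsigargin, 4 h, 37C) is measured as medium luminescence with coelenterazine, after 16 h compound pretreatment of SH-SY5Y-GLuc-SERCaMP cells; primary at three concentrations up to 38.3 uM, follow-up at 11 (up to 76.6 uM).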

Assay [15] concerns the target 3',5'-cyclic-AMP phosphodiesterase 4B (Homo sapiens) (UniProt Q07343). Briefly: qHTS Assay for Inhibitors of PDE-IV (AID 607; active = well fitted activation curve with a large enough effect in the main read-out, with a control signal flat, not every such curve was filed as active; note: % of control where 0% means no effect). The gist of the method:
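The readout is membrane depolarisation from a cAMP-sensing CNG channel, detected with a potential dye at ex 535/em 590. Cells were HEK293-derived (endogenous PDE-IV) at 1000 cells/well, titrated up to 22.9 uM final.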

Assay [16] addresses Guanine nucleotide-binding protein G(i) subunit alpha-1 (Homo sapiens) (UniProt P63096). The assay is described as follows: qHTS Assay for Inhibitors of RGS12 GoLoco Motif Activity (Green Fluorophore) (AID 879).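 Note: 0% = labeled peptide with Gαi1 and full inhibition = labeled peptide alone without protein; negative values mean loss of peptide binding seen as reduced polarization.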 The method, boiled down: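 A drop in FITC polarization marked displacement of the FITC-tagged RGS12 GoLoco peptide (10 nM) from Gαi1 (50 nM). Compounds were incubated 10 min at room temperature in Tris pH 7.5 buffer containing 150 mM NaCl, 0.1 mM GDP and 0.05% NP40; unlabeled peptide titration served as control.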

A short description of assay [17]: qHTS Assay for Identification of Small Molecule Agonists for Thrombopoietin (TPO) Signaling Pathway (AID 917). Note: potency is the fitted concentration of half-maximal effect. The method, boiled down:
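Quantitative HTS for pathway activators: compounds were pin-transferred onto IL-3-starved Ba/F3 cells expressing human TPO receptor, TPO was added at its EC50 (26 pM final), and after 24 hrs at 37 C reporter luciferase was measured.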

Assay [18] has as its target Muscarinic acetylcholine receptor M1 (Rattus norvegicus) (UniProt P08482). The assay is described as follows: qHTS Assay for Antagonists of Acetylcholine Muscarinic M1 Receptor: Measurement of IP-One Response (AID 944). Note: potency is the fitted concentration of half-maximal effect; nearly all actives have a fitted effect of over 75% in size. The method, boiled down:
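IP1 accumulation measured via TR-FRET between d2-IP1 and Eu-cryptate anti-IP1 antibody after carbachol (200 nM, EC80) stimulation for 30 min; rat M1-transfected CHO cells received compound 10 min before agonist.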

Assay [19] has as its target Pyruvate kinase (Leishmania mexicana) (UniProt Q27686). The assay is described as follows: qHTS Validation Assay for Inhibitors of Leishmania Mexicana Pyruvate Kinase (AID 945). Note: potency is the fitted concentration of half-maximal effect. The method, boiled down: (§1)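 Luminescent ATP detection (PKLight) after a 1 h room-temperature reaction of 0.2 nM LmPYK E451W mutant with 0.5 mM PEP and 0.1 mM ADP at pH 7.2. Activity is normalized to DMSO-only control wells.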

For assay [20], the target named is Pyruvate kinase PKM (Homo sapiens) (UniProt P14618). The assay is described as follows: qHTS Assay for Activators of Human Muscle Pyruvate Kinase (AID 954; active = well fitted curve in the direction sought with a large enough effect, not every such curve was filed as active;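 note: 0% = uninhibited enzyme and -100% = no enzyme or full thiadiazolimine inhibition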). The gist of the method:
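PKM2, human, >95% pure, 0.1 nM; PEP 0.5 mM (Km), ADP 0.1 mM; 50 mM imidazole pH 7.2, 50 mM KCl, 0.01% Tween 20, 0.05% BSA; 1 h RT; luciferase luminescence readout.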

The target is the same in assay [21]. The assay is described as follows: qHTS Assay for Inhibitors of Human Muscle Pyruvate Kinase (AID 958). The settings on record: purified human PKM enzyme activity. The method, boiled down: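 ATP production by PKM2 detected via luciferase luminescence after 1 h room-temperature reaction (0.1 nM enzyme, PEP at Km 0.5 mM, ADP 0.1 mM, pH 7.2 imidazole buffer). Inhibition scaled to no-enzyme control; activation referenced to 0.3 nM enzyme wells.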

Assay [22] has as its target Pyruvate kinase (Leishmania mexicana) (UniProt Q27686). The assay is described as follows: qHTS Validation Assay for Activators of Leishmania Mexicana Pyruvate Kinase (AID 959). The method, boiled down: as §1
The target in assay [23] is Alpha-galactosidase A (Homo sapiens) (UniProt P06280). Briefly: Counterscreen for Glucocerebrosidase Inhibitors: qHTS Assay for Human alpha-Galactosidase at pH 4.5 (AID 992). Note: 0% is about no effect. The method, boiled down:
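Fluorogenic 4-MU alpha-D-galactoside (80 uM) hydrolysis, 2 nM enzyme, pH 4.5 citrate buffer + 0.005% Tween-20; 20 min RT; NaOH/glycine pH 10 stop; Ex365/Em440. Compounds titrated 0.7 nM–77 uM; Hill-equation AC50.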

The nature of assay [24]: Cell Viability qHTS for small molecule stabilizers of the endoplasmic reticulum resident proteome (AID 1508629).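 Note: human SH-SY5Y neuroblastoma cells carrying the GLuc-SERCaMP reporter; compound exposure about 46 h in total before the viability read; % is set by controls: 0 for no effect and ±100 for the full control effect.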 To be noted: cell viability counter-screen, 100 nM thapsigargin for final 4 h.

Sequence of Cytochrome P450 1A2 (Homo sapiens) (P05177 whole entry, looked up): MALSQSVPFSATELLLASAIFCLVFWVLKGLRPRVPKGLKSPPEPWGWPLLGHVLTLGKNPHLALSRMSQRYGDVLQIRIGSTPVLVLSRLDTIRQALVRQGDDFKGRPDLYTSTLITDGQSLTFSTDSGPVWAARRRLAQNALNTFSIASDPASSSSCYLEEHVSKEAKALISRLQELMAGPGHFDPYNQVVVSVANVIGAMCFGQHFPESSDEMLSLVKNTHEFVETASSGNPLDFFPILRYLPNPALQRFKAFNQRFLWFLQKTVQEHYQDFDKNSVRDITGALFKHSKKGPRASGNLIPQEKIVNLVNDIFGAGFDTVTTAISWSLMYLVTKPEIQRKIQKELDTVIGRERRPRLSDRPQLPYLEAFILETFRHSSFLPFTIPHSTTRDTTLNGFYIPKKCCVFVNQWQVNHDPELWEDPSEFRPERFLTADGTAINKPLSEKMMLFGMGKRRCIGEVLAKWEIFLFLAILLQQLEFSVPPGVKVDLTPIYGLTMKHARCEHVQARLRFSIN
Sequence of Cytochrome P450 3A4 (Homo sapiens) (P08684 whole entry, looked up): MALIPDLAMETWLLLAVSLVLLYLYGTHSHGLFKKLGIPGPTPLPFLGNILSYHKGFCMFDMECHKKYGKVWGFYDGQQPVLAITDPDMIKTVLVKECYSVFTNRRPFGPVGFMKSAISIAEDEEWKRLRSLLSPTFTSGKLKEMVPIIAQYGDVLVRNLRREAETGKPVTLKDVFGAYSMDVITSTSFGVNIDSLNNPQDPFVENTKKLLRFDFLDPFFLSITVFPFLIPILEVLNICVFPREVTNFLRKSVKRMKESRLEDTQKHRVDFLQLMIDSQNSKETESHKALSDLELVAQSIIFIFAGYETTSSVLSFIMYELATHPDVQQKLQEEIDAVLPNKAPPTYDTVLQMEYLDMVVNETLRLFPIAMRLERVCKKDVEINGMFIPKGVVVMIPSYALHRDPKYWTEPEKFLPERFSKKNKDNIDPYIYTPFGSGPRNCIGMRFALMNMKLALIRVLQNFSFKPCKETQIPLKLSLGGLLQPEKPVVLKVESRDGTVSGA
Sequence of Glucocorticoid receptor (Homo sapiens) (P04150 whole entry, looked up): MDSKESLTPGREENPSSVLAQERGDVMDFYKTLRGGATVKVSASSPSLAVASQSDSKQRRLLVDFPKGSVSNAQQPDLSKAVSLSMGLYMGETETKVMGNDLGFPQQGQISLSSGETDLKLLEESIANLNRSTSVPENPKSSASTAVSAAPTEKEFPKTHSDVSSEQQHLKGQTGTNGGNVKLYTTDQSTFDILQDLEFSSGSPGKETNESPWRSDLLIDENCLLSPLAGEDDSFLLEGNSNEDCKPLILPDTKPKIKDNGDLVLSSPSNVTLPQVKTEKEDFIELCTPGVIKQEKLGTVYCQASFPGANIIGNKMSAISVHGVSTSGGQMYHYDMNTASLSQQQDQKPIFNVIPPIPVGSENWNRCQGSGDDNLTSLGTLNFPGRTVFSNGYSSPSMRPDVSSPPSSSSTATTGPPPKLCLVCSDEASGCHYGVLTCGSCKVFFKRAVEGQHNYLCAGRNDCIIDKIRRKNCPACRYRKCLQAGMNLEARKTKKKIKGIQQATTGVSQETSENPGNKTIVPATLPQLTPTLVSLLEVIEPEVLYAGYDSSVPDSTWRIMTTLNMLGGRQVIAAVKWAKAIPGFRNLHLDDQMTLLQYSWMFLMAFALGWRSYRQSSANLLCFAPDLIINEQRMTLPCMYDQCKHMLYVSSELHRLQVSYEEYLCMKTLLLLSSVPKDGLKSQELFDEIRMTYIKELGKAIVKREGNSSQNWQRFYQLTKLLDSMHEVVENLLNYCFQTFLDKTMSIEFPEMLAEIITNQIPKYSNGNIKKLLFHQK
Sequence of Cytochrome P450 2C19 (Homo sapiens) (P33261 whole entry, looked up): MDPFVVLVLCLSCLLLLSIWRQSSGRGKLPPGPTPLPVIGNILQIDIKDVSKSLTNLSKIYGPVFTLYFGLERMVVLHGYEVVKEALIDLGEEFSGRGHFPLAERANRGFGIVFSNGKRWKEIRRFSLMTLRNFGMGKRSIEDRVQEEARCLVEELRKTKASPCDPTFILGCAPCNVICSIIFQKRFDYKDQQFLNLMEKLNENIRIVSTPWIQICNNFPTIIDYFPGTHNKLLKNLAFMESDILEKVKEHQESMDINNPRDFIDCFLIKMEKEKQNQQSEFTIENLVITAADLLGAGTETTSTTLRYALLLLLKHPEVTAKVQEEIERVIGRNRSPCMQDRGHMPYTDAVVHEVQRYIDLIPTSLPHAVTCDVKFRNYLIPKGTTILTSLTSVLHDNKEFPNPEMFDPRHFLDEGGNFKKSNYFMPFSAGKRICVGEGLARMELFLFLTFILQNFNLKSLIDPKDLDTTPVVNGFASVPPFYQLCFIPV
Sequence of Cytochrome P450 2C9 (Homo sapiens) (P11712 whole entry, looked up): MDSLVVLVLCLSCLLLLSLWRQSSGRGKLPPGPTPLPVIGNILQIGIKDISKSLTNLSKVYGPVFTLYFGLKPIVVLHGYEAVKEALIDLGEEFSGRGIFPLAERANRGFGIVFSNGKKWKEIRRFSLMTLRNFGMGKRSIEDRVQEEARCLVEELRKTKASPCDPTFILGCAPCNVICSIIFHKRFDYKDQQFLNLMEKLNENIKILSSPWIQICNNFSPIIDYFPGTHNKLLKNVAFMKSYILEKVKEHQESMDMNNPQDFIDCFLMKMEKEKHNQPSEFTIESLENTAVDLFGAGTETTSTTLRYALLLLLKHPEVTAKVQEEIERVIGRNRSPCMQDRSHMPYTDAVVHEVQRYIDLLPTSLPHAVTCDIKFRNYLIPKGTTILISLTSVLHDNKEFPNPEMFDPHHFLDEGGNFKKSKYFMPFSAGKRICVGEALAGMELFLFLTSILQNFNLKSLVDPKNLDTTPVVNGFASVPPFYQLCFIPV
Sequence of Pyruvate kinase PKM (Homo sapiens) (P14618 whole entry, looked up): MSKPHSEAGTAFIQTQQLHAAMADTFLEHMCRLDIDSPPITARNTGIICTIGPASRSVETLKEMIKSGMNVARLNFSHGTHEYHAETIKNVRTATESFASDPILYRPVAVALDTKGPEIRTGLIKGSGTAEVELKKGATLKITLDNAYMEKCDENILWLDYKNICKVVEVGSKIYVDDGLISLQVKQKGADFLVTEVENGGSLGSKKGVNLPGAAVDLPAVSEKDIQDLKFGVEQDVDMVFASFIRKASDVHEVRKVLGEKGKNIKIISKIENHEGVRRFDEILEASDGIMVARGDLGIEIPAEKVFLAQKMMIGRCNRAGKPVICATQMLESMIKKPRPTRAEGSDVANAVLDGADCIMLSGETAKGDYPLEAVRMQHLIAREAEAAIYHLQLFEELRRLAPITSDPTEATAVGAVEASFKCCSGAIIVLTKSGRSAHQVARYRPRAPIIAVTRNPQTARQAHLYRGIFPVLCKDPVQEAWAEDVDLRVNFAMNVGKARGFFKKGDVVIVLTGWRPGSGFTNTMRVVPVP
Sequence of Pyruvate kinase (Leishmania mexicana) (Q27686 2-499 E452W): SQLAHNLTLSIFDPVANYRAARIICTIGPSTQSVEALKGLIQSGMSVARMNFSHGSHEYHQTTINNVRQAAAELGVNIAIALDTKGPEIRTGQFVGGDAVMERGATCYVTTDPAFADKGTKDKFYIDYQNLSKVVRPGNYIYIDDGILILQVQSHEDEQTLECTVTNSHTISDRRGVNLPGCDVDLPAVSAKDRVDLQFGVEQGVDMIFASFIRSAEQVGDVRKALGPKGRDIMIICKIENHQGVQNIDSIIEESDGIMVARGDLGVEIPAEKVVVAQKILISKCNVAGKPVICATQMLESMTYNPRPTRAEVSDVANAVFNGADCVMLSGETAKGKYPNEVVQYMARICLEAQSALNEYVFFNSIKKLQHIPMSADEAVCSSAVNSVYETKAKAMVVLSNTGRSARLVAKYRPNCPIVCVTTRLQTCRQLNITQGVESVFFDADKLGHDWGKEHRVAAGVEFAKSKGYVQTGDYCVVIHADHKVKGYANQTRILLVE
Sequence of DNA dC->dU-editing enzyme APOBEC-3G (Homo sapiens) (Q9HC16 whole entry, looked up): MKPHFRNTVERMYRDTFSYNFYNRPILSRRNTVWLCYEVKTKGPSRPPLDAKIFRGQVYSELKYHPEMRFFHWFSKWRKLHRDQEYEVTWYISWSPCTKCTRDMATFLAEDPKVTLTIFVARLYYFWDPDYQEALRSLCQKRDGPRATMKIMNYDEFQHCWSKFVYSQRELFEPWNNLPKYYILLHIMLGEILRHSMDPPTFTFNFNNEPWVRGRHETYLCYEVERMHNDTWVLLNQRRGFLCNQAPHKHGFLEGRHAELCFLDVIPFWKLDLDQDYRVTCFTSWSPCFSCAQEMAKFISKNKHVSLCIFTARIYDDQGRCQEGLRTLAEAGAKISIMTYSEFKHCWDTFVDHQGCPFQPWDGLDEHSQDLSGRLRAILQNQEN
Sequence of 3',5'-cyclic-AMP phosphodiesterase 4B (Homo sapiens) (Q07343 whole entry, looked up): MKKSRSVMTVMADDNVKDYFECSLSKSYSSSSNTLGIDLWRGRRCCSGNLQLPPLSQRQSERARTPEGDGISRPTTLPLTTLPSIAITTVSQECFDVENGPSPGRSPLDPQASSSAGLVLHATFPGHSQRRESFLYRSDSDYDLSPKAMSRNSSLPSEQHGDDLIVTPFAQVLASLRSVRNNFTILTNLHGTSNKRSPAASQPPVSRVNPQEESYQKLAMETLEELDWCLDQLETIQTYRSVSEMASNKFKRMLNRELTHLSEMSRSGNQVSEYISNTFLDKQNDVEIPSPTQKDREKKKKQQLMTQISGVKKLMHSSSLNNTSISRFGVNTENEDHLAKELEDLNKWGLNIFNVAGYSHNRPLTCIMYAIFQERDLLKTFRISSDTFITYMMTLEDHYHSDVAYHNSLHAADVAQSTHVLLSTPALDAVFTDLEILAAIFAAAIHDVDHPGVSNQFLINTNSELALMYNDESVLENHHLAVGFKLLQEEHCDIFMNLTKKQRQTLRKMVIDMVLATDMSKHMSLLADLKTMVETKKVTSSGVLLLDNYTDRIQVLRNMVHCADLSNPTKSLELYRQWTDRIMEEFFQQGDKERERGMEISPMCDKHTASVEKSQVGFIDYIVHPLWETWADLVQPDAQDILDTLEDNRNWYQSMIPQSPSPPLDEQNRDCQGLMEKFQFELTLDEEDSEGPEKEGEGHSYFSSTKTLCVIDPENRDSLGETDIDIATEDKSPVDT

For `c1ncc(CCCC2CCNCC2)[nH]1`, the Potency entry in assay [1] and in assay [2] was “inactive” in each case.

Turning to `C=C[C@@]1(C)CC(=O)[C@@]2(O)[C@@]3(C)[C@@H](O)CCC(C)(C)[C@@H]3[C@H](OC(=O)CCN(C)C)[C@H](OC(C)=O)[C@@]2(C)O1`, the Potency result in [3], in assay [6], in assay [9], in [12], in assay [13] and in assay [1] was “inactive” throughout. Also, the Potency result in [2] was “inactive”. In addition, the Potency in [4] was > 46 µM (inactive); in [5] it was > 46 µM (inactive); in assay [7], 0.126 µM (active); in assay [8], 2.51 µM (active); in assay [10], 0.251 µM (active); in assay [14] it was 14.1 µM (active). Besides, in assay [11] (at 57.5 µM (top of the series)), the activity change, negative = inhibition was -1.7% (inactive). Moreover, the max response in [11] (measured here: cell count channel max response) was -14.6%; in assay [11] (measured here: lipid channel max response), -17.4%.

As to `CN(C)c1ccc(/C=C2/C(=O)Nc3ccccc32)cc1`, the Potency was 398 nM (active) and 100 nM (active) in assay [3]; > 46 µM (inactive) in [4]; > 46 µM (inactive) in [5]; 5.01 µM (active) in assay [6]; 5.01 µM (active) in assay [7]; 20 µM (active) in assay [10]. For the same molecule, the Potency in assay [17] is 0.0631 µM (active); in assay [18] it was 14.1 µM (active); in [19], 3.16 µM (active); in [21], 3.16 µM (active); in assay [13], 26.6 µM (active); in [2], 35.5 µM (active). Besides, the Potency result in [15], in assay [9], in [22] and in [1] was “inactive” in each case. For the same molecule, the outcome in assay [16], in [20] and in [23] was inactive. In addition, in [24], the max response is 8.84% (inactive).

Source of the values: PubChem BioAssay (NCATS).
